Targets with a hit are over-represented here; the source holds about 7,900 in all. About 0.6% of all pairs of compound and target were hits.
Key:
Assay in all cases: log2 fold change, soluble protein after heating vs DMSO (PISA); higher = thermal stabilisation; K562 cells, 10 uM, 30 min; active = over 0.2 and 3.5 SD of the protein, either way, in both replicates (recomputed)
[1] = compound: CS(=O)(=O)c1ccc(-c2cnc(N)c(C(=O)Nc3ccccc3)n2)cc1
Method in brief: (§1)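 K562 cells (2×10^6 cells/mL) were treated with 10 μM compound for 30 min, and aliquots were heated for 3 min over 48°C-58°C. Pooled aliquots were extracted in PBS with 0.5% NP-40 at 4°C, and the supernatant after 21,000xg for 90 min was measured by TMTpro 16plex LC-MS/MS with channel sums equalised. Reported thermal stability, relative to control samples and from duplicates, is a log2 fold change.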

crizotinib = compound: C[C@@H](Oc1cc(-c2cnn(C3CCNCC3)c2)cnc1N)c1c(Cl)ccc(F)c1Cl [crizotinib]
Method in brief: as §1

[2] = compound: C[C@@H]1COCCN1C2=NC(=NC(=C2)C3(CC3)S(=O)(=O)C)C4=C5C=CNC5=CC=C4
Method in brief: as §1

[3] = compound: C[C@H](C1=CC=C(C=C1)C(=O)NC2=C3C=CNC3=NC=C2)N
Method in brief: as §1

duvelisib = compound: C[C@H](Nc1ncnc2nc[nH]c12)c1cc2cccc(Cl)c2c(=O)n1-c1ccccc1 [duvelisib]
Method in brief: as §1

gandotinib = compound: Cc1cc(Nc2cc(CN3CCOCC3)c3nc(C)c(Cc4ccc(Cl)cc4F)n3n2)n[nH]1 [gandotinib]
Method in brief: as §1

tozasertib = compound: Cc1cc(Nc2cc(N3CCN(C)CC3)nc(Sc3ccc(NC(=O)C4CC4)cc3)n2)n[nH]1 [tozasertib]
Method in brief: as §1

[4] = compound: Cc1cc(SCc2sc(-c3ccc(C(F)(F)F)cc3)nc2C)ccc1OCC(=O)O
Method in brief: as §1

doramapimod = compound: Cc1ccc(-n2nc(C(C)(C)C)cc2NC(=O)Nc2ccc(OCCN3CCOCC3)c3ccccc23)cc1 [doramapimod]
Method in brief: as §1

ispinesib = compound: Cc1ccc(C(=O)N(CCCN)[C@@H](c2nc3cc(Cl)ccc3c(=O)n2Cc2ccccc2)C(C)C)cc1 [ispinesib]
Method in brief: as §1

bafetinib = compound: Cc1ccc(NC(=O)c2ccc(CN3CC[C@H](N(C)C)C3)c(C(F)(F)F)c2)cc1Nc1nccc(-c2cncnc2)n1 [bafetinib]
Method in brief: as §1

[5] = compound: Cc1cccc(CC(=O)N2CCc3c2ccc(-c2cn(C)c4ncnc(N)c24)c3F)n1
Method in brief: as §1

nilotinib = compound: Cc1cn(-c2cc(NC(=O)c3ccc(C)c(Nc4nccc(-c5cccnc5)n4)c3)cc(C(F)(F)F)c2)cn1 [nilotinib]
Method in brief: as §1

[6] = compound: Cc1nc(Nc2n[nH]c3c2CN(C(=O)N[C@H](CN(C)C)c2ccccc2)C3(C)C)c2sccc2n1
Method in brief: as §1

dasatinib = compound: Cc1nc(Nc2ncc(C(=O)Nc3c(C)cccc3Cl)s2)cc(N2CCN(CCO)CC2)n1 [dasatinib]
Method in brief: as §1

[7] = compound: Cc1ncc(-c2ccnc(Nc3ccc(S(C)(=O)=O)cc3)n2)n1C(C)C
Method in brief: as §1

[8] = compound: Cn1cc(-c2ccc3c(c2)CCN3C(=O)Cc2cccc(C(F)(F)F)c2)c2c(N)ncnc21
Method in brief: as §1

[9] = compound: Cn1cc(-c2ccc3nnc(C(F)(F)c4ccc5ncccc5c4)n3n2)cn1
Method in brief: as §1

tipifarnib = compound: Cn1cncc1[C@@](N)(c1ccc(Cl)cc1)c1ccc2c(c1)c(-c1cccc(Cl)c1)cc(=O)n2C [tipifarnib]
Method in brief: as §1

mubritinib = compound: FC(F)(F)c1ccc(/C=C/c2nc(COc3ccc(CCCCn4ccnn4)cc3)co2)cc1 [mubritinib]
Method in brief: as §1

Measured: log2 fold change

HIC2 (UniProt Q96JB3)
active: [6] -0.446
inactive: [1] -0.037 | crizotinib 0.067 | [2] -0.079 | [3] 0.043 | duvelisib -0.103 | gandotinib 0.088 | tozasertib 0.121 | [4] 0.011 | doramapimod 0.121 | ispinesib -0.061 | bafetinib 0.065 | [5] 0.006 | nilotinib 0.075 | dasatinib 0.071 | [7] -0.181 | [8] -0.124 | [9] -0.032 | tipifarnib -0.051 | mubritinib -0.051

GTF2A1 (UniProt P52655)
Chain of UniProt P52655 (P52655 whole entry, looked up): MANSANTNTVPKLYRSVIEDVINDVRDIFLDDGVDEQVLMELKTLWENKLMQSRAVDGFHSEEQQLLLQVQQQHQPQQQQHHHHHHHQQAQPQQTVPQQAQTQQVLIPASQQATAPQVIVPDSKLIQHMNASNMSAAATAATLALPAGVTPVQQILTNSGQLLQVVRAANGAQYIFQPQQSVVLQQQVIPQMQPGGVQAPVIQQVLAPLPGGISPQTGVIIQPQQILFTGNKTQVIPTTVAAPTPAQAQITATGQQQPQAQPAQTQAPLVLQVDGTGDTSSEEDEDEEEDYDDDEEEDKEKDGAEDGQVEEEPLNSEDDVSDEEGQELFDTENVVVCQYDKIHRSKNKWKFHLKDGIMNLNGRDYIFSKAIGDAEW
inactive: [1] 0.061 | crizotinib 0.074 | [2] 0.061 | [3] -0.065 | duvelisib 0.082 | gandotinib 0.07 | tozasertib -0.027 | [4] -0.066 | doramapimod -0.107 | ispinesib 0.24 | bafetinib 0 | [5] -0.047 | nilotinib 0.111 | [6] -0.047 | dasatinib 0.068 | [7] -0.078 | [8] 0.081 | [9] 0.349 | tipifarnib 0.144 | mubritinib -0.008

HMG20A (UniProt Q9NP66)
inactive: [1] -0.042 | crizotinib 0.07 | [2] -0.018 | [3] -0.199 | duvelisib 0 | gandotinib 0.104 | tozasertib -0.035 | [4] -0.087 | doramapimod 0.071 | ispinesib 0.352 | bafetinib -0.012 | [5] -0.05 | nilotinib -0.046 | [6] -0.02 | dasatinib 0.052 | [7] -0.012 | [8] -0.05 | [9] -0.224 | tipifarnib 0.064 | mubritinib -0.021

HBZ (UniProt P02008)
Chain of UniProt P02008 (P02008 whole entry, looked up): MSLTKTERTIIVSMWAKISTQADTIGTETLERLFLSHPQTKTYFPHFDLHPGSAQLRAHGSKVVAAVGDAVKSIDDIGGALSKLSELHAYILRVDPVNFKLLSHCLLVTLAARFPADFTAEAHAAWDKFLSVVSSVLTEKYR
inactive: [1] 0.017 | crizotinib 0.09 | [2] 0.174 | [3] -0.067 | duvelisib 0.045 | gandotinib 0.084 | tozasertib -0.005 | [4] 0.014 | doramapimod -0.005 | ispinesib 0.21 | bafetinib -0.013 | [5] 0.037 | nilotinib 0.018 | [6] 0.011 | dasatinib 0.073 | [7] -0.008 | [8] 0.137 | [9] 0.282 | tipifarnib -0.183 | mubritinib 0.049

GLB1 (UniProt P16278)
Chain of UniProt P16278 (P16278 whole entry, looked up): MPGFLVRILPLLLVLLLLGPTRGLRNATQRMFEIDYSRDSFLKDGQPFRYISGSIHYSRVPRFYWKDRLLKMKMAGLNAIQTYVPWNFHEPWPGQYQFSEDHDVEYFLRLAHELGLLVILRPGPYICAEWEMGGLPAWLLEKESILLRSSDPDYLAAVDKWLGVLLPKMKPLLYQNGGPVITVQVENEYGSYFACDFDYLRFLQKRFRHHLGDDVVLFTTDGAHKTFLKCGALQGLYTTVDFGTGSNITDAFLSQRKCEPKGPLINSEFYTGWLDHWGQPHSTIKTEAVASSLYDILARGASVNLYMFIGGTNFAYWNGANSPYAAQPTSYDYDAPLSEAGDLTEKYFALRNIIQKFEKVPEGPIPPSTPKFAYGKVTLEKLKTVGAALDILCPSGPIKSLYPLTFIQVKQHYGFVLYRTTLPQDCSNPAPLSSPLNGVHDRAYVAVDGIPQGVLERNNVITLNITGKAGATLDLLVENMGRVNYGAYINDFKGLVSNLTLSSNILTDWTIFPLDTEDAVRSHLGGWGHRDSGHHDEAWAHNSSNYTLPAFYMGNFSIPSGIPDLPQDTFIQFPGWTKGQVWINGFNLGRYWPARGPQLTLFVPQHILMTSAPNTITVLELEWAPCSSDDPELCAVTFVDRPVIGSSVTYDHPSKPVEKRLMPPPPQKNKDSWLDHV
inactive: [1] 0.024 | [2] -0.074 | [3] 0.007 | duvelisib -0.022 | gandotinib 0 | tozasertib 0.036 | [4] -0.004 | doramapimod 0.013 | [5] -0.009 | nilotinib 0.013 | [6] 0.017 | dasatinib 0.061 | [7] 0.004 | [8] -0.006 | [9] 0.016 | tipifarnib 0.039 | mubritinib -0.009
active: crizotinib -0.221 | ispinesib -0.255 | bafetinib -0.418

FUBP3 (UniProt Q96I24)
Chain of UniProt Q96I24 (Q96I24 whole entry, looked up): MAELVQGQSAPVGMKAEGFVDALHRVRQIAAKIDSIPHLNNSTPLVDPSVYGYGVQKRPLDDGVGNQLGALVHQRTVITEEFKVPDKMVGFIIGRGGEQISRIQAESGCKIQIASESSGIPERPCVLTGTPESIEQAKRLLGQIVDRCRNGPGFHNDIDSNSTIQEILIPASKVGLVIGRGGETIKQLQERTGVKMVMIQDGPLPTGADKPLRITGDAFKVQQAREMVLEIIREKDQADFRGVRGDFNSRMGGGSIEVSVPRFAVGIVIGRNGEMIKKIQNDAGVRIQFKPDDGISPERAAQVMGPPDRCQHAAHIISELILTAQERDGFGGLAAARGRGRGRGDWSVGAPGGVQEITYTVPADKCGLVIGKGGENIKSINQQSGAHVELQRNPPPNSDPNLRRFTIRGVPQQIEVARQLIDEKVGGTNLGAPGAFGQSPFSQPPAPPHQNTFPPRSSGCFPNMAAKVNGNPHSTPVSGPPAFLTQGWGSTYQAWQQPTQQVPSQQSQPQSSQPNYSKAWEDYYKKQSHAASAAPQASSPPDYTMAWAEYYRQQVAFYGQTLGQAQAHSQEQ
inactive: [1] -0.076 | crizotinib -0.046 | [2] -0.083 | [3] 0.065 | duvelisib -0.002 | gandotinib -0.106 | tozasertib -0.028 | [4] 0.013 | doramapimod -0.025 | ispinesib -0.049 | bafetinib -0.035 | [5] 0.009 | nilotinib -0.051 | [6] 0.035 | dasatinib -0.024 | [7] 0.167 | [8] -0.059 | [9] -0.045 | tipifarnib 0.014 | mubritinib -0.052

HBA1 (UniProt P69905)
Chain of UniProt P69905 (P69905 whole entry, looked up): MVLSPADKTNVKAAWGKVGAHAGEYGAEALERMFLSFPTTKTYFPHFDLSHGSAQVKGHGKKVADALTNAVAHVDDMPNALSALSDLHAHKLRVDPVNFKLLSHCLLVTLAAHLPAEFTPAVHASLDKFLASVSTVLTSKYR
inactive: [1] 0.009 | crizotinib 0.097 | [2] 0.213 | [3] -0.058 | duvelisib 0.094 | gandotinib 0.025 | tozasertib 0.081 | [4] 0.004 | doramapimod 0 | ispinesib 0.24 | bafetinib -0.013 | [5] 0.138 | nilotinib 0.029 | [6] 0.017 | dasatinib 0.044 | [7] 0.01 | [8] 0.156 | tipifarnib -0.084 | mubritinib 0.024
active: [9] 0.345

GTF2B (UniProt Q00403)
Chain of UniProt Q00403 (Q00403 whole entry, looked up): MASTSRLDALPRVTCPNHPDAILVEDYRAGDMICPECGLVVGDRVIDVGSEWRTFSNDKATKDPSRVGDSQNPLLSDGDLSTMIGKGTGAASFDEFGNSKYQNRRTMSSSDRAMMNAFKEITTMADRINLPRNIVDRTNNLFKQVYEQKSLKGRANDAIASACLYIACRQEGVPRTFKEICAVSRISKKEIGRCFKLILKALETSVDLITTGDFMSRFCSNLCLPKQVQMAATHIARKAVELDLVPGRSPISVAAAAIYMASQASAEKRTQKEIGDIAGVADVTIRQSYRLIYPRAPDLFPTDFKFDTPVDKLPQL
inactive: [1] -0.007 | crizotinib -0.044 | [2] 0.115 | [3] 0.001 | duvelisib 0.121 | gandotinib -0.146 | tozasertib 0.102 | [4] 0.127 | doramapimod -0.044 | ispinesib -0.091 | bafetinib -0.005 | [5] 0.139 | nilotinib -0.134 | [6] -0.13 | dasatinib -0.247 | [7] 0.006 | [8] 0.031 | [9] 0.102 | tipifarnib -0.082 | mubritinib 0.007

IDI1 isoform 2 (UniProt Q13907)
Chain of UniProt Q13907 (Q13907 whole entry, looked up): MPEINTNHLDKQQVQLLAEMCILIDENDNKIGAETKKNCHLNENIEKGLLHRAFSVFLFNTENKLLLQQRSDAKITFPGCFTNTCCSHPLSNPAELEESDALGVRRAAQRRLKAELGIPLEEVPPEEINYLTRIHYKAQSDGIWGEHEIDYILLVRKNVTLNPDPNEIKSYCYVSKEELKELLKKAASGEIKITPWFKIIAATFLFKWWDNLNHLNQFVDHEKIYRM
inactive: [1] 0.052 | crizotinib 0.093 | [2] 0.062 | [3] -0.018 | duvelisib 0.069 | gandotinib 0.014 | tozasertib 0.057 | [4] -0.028 | doramapimod -0.063 | ispinesib 0.045 | bafetinib -0.019 | [5] -0.038 | nilotinib 0.049 | [6] 0.022 | dasatinib 0.002 | [7] -0.01 | [8] 0.096 | [9] -0.012 | tipifarnib 0.018 | mubritinib 0.054

GNS (UniProt P15586)
Chain of UniProt P15586 (P15586 whole entry, looked up): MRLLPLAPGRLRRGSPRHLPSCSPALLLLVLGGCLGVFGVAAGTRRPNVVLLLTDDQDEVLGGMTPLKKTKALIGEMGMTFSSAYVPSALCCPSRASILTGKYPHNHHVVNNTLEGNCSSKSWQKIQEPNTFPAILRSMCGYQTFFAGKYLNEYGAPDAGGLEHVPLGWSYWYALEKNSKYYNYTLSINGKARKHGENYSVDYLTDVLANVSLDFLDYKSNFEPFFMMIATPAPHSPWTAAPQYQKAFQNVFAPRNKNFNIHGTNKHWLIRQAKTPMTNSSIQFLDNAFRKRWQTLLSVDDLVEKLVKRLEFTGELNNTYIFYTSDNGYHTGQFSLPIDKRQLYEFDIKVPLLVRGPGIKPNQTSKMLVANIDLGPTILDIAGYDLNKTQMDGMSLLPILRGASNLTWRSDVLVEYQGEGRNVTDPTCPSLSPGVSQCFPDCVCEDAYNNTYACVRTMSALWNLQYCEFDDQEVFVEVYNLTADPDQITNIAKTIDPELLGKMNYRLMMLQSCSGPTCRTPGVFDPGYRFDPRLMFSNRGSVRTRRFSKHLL
inactive: [1] 0.001 | crizotinib -0.115 | [2] 0.046 | [3] -0.032 | duvelisib 0.016 | gandotinib 0.061 | tozasertib 0.014 | [4] -0.028 | doramapimod 0.016 | ispinesib -0.021 | bafetinib -0.156 | [5] -0.002 | nilotinib 0.003 | [6] 0.037 | dasatinib 0.006 | [7] -0.033 | [8] 0.008 | [9] -0.028 | tipifarnib 0.02 | mubritinib -0.004

GPKOW (UniProt Q92917)
Chain of UniProt Q92917 (Q92917 whole entry, looked up): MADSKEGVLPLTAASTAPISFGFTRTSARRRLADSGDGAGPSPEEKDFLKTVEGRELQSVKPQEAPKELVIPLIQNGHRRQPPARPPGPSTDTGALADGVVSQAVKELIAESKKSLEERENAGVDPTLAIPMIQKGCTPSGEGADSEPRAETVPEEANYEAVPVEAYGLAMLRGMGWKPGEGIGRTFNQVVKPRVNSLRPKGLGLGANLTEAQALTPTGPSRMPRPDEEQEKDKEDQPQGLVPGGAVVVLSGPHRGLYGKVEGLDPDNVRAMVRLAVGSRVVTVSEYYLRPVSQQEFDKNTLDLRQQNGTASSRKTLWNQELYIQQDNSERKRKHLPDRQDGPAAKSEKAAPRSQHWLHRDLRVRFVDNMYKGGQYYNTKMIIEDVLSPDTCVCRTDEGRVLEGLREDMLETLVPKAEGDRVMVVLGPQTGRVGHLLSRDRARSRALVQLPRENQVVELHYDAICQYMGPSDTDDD
inactive: [1] 0.004 | crizotinib -0.147 | [2] 0.104 | [3] -0.004 | duvelisib 0.087 | gandotinib -0.094 | tozasertib -0.121 | [4] 0.195 | doramapimod -0.03 | ispinesib -0.013 | bafetinib -0.025 | [5] 0.086 | nilotinib -0.057 | [6] -0.207 | [7] -0.025 | [8] 0.114 | [9] 0.139 | tipifarnib -0.071 | mubritinib 0.126
active: dasatinib -0.326

HTATIP2 isoform 3 (UniProt Q9BUP3)
Chain of UniProt Q9BUP3 (Q9BUP3 whole entry, looked up): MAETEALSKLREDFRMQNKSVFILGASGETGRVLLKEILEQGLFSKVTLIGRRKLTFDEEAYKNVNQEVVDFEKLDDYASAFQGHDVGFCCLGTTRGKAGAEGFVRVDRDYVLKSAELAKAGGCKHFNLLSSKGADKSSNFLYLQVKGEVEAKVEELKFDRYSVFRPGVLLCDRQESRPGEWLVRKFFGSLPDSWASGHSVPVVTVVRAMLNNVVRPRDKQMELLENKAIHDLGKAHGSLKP
active: duvelisib 0.294
inactive: [1] 0.014 | crizotinib -0.106 | [2] 0.023 | [3] -0.145 | gandotinib 0.003 | tozasertib 0.013 | [4] 0.027 | doramapimod 0.003 | ispinesib -0.111 | bafetinib -0.143 | [5] -0.016 | nilotinib 0.116 | [6] -0.056 | dasatinib -0.046 | [7] -0.002 | [8] 0.031 | [9] 0.067 | tipifarnib 0.106 | mubritinib -0.063

GSTM4 (UniProt Q03013)
Chain of UniProt Q03013 (Q03013 whole entry, looked up): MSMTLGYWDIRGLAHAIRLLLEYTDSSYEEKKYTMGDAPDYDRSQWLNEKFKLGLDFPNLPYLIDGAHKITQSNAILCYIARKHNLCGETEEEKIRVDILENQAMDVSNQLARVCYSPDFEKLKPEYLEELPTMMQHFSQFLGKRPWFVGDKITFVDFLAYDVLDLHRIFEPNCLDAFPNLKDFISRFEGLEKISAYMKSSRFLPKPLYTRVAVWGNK
inactive: [1] -0.181 | crizotinib -0.006 | [2] 0.004 | [3] 0.054 | duvelisib 0.101 | gandotinib -0.028 | tozasertib -0.068 | [4] 0.035 | doramapimod -0.037 | ispinesib -0.012 | bafetinib 0.021 | [5] 0.002 | nilotinib 0.001 | [6] 0.088 | dasatinib 0 | [7] -0.018 | [8] 0.026 | [9] -0.141 | tipifarnib -0.023 | mubritinib -0.08

FKBP7 (UniProt Q9Y680)
Chain of UniProt Q9Y680 (Q9Y680 whole entry, looked up): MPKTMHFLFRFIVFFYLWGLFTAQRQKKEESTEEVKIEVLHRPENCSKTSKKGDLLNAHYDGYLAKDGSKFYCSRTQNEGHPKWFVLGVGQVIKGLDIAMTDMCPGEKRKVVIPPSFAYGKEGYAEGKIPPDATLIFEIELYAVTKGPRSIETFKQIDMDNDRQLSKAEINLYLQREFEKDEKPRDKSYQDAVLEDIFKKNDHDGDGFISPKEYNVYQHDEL
inactive: [1] 0.052 | crizotinib 0.094 | [2] 0.003 | [3] 0.114 | duvelisib -0.043 | gandotinib 0.114 | tozasertib -0.054 | [4] 0.005 | doramapimod -0.023 | ispinesib 0.044 | bafetinib 0 | [5] -0.04 | nilotinib 0.055 | [6] -0.058 | dasatinib 0.064 | [7] 0 | [8] 0.071 | [9] 0.012 | tipifarnib 0.027 | mubritinib 0.031

FDFT1 (UniProt P37268)
active: duvelisib 0.32
inactive: [1] -0.009 | crizotinib 0.105 | [2] -0.032 | [3] -0.065 | gandotinib 0.061 | tozasertib -0.032 | [4] 0.174 | doramapimod 0.02 | ispinesib 0.077 | bafetinib 0.01 | [5] 0.016 | nilotinib 0.12 | [6] 0.071 | dasatinib 0.023 | [7] -0.019 | [8] 0.111 | [9] -0.047 | tipifarnib 0.089 | mubritinib 0.022

GALC (UniProt P54803)
Chain of UniProt P54803 (P54803 whole entry, looked up): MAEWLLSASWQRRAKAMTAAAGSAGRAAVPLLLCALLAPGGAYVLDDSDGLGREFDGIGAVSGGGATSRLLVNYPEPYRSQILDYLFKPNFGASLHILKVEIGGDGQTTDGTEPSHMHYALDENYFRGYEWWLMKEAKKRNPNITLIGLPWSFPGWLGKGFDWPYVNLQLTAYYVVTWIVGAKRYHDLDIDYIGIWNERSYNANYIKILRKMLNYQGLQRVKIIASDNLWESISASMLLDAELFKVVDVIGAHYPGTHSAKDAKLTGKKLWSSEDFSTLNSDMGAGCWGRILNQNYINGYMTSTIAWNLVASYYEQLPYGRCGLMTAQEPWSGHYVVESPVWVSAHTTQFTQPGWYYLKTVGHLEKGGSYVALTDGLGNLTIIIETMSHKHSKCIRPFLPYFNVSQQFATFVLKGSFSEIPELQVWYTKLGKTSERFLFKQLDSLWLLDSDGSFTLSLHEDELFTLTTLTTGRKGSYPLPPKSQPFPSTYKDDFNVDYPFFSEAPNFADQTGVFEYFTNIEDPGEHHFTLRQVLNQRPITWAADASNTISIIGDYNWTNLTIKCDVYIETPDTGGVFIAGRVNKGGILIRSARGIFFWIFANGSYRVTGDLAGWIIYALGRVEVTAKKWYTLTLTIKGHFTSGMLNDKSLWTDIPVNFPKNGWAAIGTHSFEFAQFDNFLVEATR
inactive: [1] 0.03 | crizotinib -0.023 | [2] 0.03 | [3] -0.012 | duvelisib -0.049 | gandotinib 0.008 | tozasertib 0.033 | [4] 0 | doramapimod -0.01 | ispinesib -0.135 | [5] 0.084 | nilotinib 0.008 | [6] 0.045 | dasatinib 0.096 | [7] 0.01 | [8] 0.004 | [9] 0.065 | tipifarnib 0.126 | mubritinib -0.005
active: bafetinib -0.507

Source: the supplement of paper PMC10849652
